Measurements reported in PubChem BioAssay AID1159580 (chemical genetic matrix, 2015).
The campaign covered roughly 5,500 compounds. About 2,000 (36%) were called active. Roughly 18% stayed inconclusive and do not appear here. No stated cut-off is given here; in the data, active means normalized growth mostly below about 0.91 (no sharp cut-off); inconclusive means no clear call, values can overlap the other calls; inactive means mostly above about 0.92. Some of the results follow.

Test: chemical genetic growth profiling, strain panel (AID 1159580);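 further: tested at 20 µM; growth read once vehicle control cultures reached saturation at 30 °C; 1 = growth at the plate median or of vehicle wells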
Settings: S. cerevisiae deletion strains, growth OD
[1] = locus YAR019C, strain CDC15, stronger effect = lower value
[2] = locus YBL105C, strain PKC1, stronger effect = lower value
[3] = locus YBR135W, strain CKS1, stronger effect = lower value
[4] = locus YBR136W, strain MEC1, stronger effect = lower value
[5] = locus YBR160W, strain CDC28, stronger effect = lower value
[6] = locus YDL017W, strain CDC7, stronger effect = lower value
[7] = locus YDL028C, strain MPS1, stronger effect = lower value
[8] = locus YDL101C, strain DUN1, stronger effect = lower value
[9] = locus YDL108W, strain KIN28, stronger effect = lower value
[10] = locus YDL132W, strain cdc53, stronger effect = lower value
[11] = locus YDL214C, strain PRR2, stronger effect = lower value
[12] = locus YDR052C, strain DBF4, stronger effect = lower value
[13] = locus YDR054C, strain cdc34, stronger effect = lower value
[14] = locus YDR226W, strain ADK1, stronger effect = lower value
[15] = locus YDR477W, strain SNF1, stronger effect = lower value
[16] = locus YER123W, strain YCK3, stronger effect = lower value
[17] = locus YER133W, strain GLC7, stronger effect = lower value
[18] = locus YFL009W, strain cdc4, stronger effect = lower value
[19] = locus YFL029C, strain CAK1, stronger effect = lower value
[20] = locus YFR003C, strain YPI1, stronger effect = lower value
[21] = locus YFR019W, strain FAB1, stronger effect = lower value
[22] = locus YFR028C, strain CDC14, stronger effect = lower value
[23] = locus YGR040W, strain KSS1, stronger effect = lower value
[24] = locus YGR052W, strain FMP48, stronger effect = lower value
[25] = locus YGR092W, strain DBF2, stronger effect = lower value
[26] = locus YHR030C, strain SLT2, stronger effect = lower value
[27] = locus YHR079C, strain IRE1, stronger effect = lower value
[28] = locus YHR082C, strain KSP1, stronger effect = lower value
[29] = locus YHR205W, strain SCH9, stronger effect = lower value
[30] = locus YIL147C, strain SLN1, stronger effect = lower value
[31] = locus YJL095W, strain BCK1, stronger effect = lower value
[32] = locus YJL128C, strain PBS2, stronger effect = lower value
[33] = locus YJL157C, strain FAR1, stronger effect = lower value
[34] = locus YJR016C, strain ILV3, stronger effect = lower value
[35] = locus YJR066W, strain TOR1 (second series), stronger effect = lower value
[36] = locus YJR066W, strain TOR1, stronger effect = lower value
[37] = locus YKL048C, strain ELM1, stronger effect = lower value
[38] = locus YKL067W, strain YNK1, stronger effect = lower value
[39] = locus YKL101W, strain HSL1, stronger effect = lower value
[40] = locus YKL193C, strain SDS22, stronger effect = lower value
[41] = locus YKL203C, strain TOR2, stronger effect = lower value
[42] = locus YLR113W, strain HOG1, stronger effect = lower value
[43] = locus YLR133W, strain CKI1, stronger effect = lower value
[44] = locus YLR403W, strain SFP1, stronger effect = lower value
[45] = locus YML070W, strain DAK1, stronger effect = lower value
[46] = locus YMR001C, strain CDC5, stronger effect = lower value
[47] = locus YMR205C, strain PFK2 (second series), stronger effect = lower value
[48] = locus YMR277W, strain FCP1, stronger effect = lower value
[49] = locus YNL006W, strain LST8, stronger effect = lower value
[50] = locus YNL020C, strain ARK1, stronger effect = lower value
[51] = locus YNL161W, strain CBK1, stronger effect = lower value
[52] = locus YNL183C, strain NPR1, stronger effect = lower value
[53] = locus YNL207W, strain RIO2, stronger effect = lower value
[54] = locus YNL222W, strain SSU72, stronger effect = lower value
[55] = locus YNL307C, strain MCK1 (second series), stronger effect = lower value
[56] = locus YOL078W, strain AVO1, stronger effect = lower value
[57] = locus YOL136C, strain PFK27, stronger effect = lower value
[58] = locus YOR061W, strain CKA2, stronger effect = lower value
[59] = locus YOR119C, strain RIO1, stronger effect = lower value
[60] = locus YOR231W, strain MKK1, stronger effect = lower value
[61] = locus YOR329C, strain SCD5, stronger effect = lower value
[62] = locus YPL031C, strain PHO85, stronger effect = lower value
[63] = locus YPL153C, strain RAD53, stronger effect = lower value
[64] = locus YPL204W, strain HRR25, stronger effect = lower value
[65] = locus YPL209C, strain IPL1, stronger effect = lower value
[66] = locus YPL256C, strain CLN2, stronger effect = lower value
[67] = locus YPR025C, strain CCL1, stronger effect = lower value
[68] = locus YPR106W, strain ISR1, stronger effect = lower value
[69] = locus YPR111W, strain DBF20, stronger effect = lower value
[70] = strain NNK1, stronger effect = lower value
[71] = strain TSCII, stronger effect = lower value

Measured: normalized growth

O=C(Nc1ccc(C(F)(F)F)cc1)N1CCN(c2ccnc3cc(Cl)ccc23)CC1
inactive: [1] 0.984 | [2] 0.977 | [3] 0.987 | [4] 0.973 | [5] 0.973 | [6] 0.994 | [7] 0.981 | [8] 0.982 | [9] 0.983 | [10] 0.995 | [11] 1.01 | [12] 0.983 | [13] 0.975 | [14] 0.983 | [15] 0.997 | [16] 1.02 | [17] 1.01 | [18] 0.985 | [19] 0.965 | [20] 0.988 | [21] 0.999 | [22] 0.984 | [23] 1 | [24] 1.08 | [25] 0.975 | [26] 1.08 | [27] 1.04 | [28] 1.1 | [29] 0.995 | [30] 0.981 | [31] 1.1 | [32] 0.993 | [33] 1 | [34] 0.993 | [35] 1.02 | [36] 1.11 | [37] 0.996 | [38] 0.992 | [39] 1.01 | [40] 0.988 | [41] 1.06 | [42] 1.01 | [43] 0.994 | [44] 1.02 | [45] 1.01 | [46] 0.98 | [47] 1.01 | [48] 0.99 | [49] 0.991 | [50] 1 | [51] 0.978 | [52] 1.04 | [53] 0.99 | [54] 0.982 | [55] 0.979 | [56] 0.991 | [57] 1.01 | [58] 1.01 | [59] 1.06 | [60] 1.02 | [61] 0.991 | [62] 1.01 | [63] 1.01 | [64] 0.997 | [65] 0.984 | [66] 1 | [67] 0.983 | [68] 0.986 | [69] 0.979 | [70] 0.979 | [71] 0.977

O=C(c1ccc2ccccc2c1)N1CCN(c2ccnc3cc(Cl)ccc23)CC1
active: [26] 0.821
inactive: [1] 1 | [2] 1 | [3] 0.997 | [4] 0.997 | [5] 0.995 | [6] 0.998 | [7] 0.991 | [8] 0.994 | [9] 0.99 | [10] 0.987 | [11] 0.957 | [12] 0.988 | [13] 0.981 | [14] 1 | [15] 0.958 | [16] 0.947 | [17] 0.965 | [18] 0.993 | [19] 1 | [20] 1 | [21] 0.941 | [22] 0.997 | [23] 0.959 | [24] 1.08 | [25] 0.977 | [27] 0.968 | [28] 1.01 | [29] 0.904 | [30] 0.996 | [31] 0.94 | [32] 0.98 | [33] 0.974 | [34] 0.998 | [35] 0.947 | [36] 0.96 | [37] 0.974 | [38] 0.962 | [39] 0.958 | [40] 0.992 | [41] 0.991 | [42] 0.955 | [43] 0.95 | [44] 0.951 | [45] 0.959 | [46] 0.992 | [47] 0.973 | [48] 0.995 | [49] 0.995 | [50] 0.945 | [51] 0.997 | [52] 0.953 | [53] 0.994 | [54] 0.995 | [55] 0.921 | [56] 0.997 | [57] 0.952 | [58] 0.973 | [59] 1.03 | [60] 0.955 | [61] 0.995 | [62] 0.953 | [63] 0.962 | [64] 0.939 | [65] 0.998 | [66] 0.929 | [67] 0.988 | [68] 0.999 | [69] 0.984 | [70] 0.987 | [71] 0.998

CC1CCN(C(=O)CC#N)CC1
inactive: locus YAL013W, strain DEP1, stronger effect = lower value 1 | locus YBR229C, strain ROT2, stronger effect = lower value 1 | [8] 1.02 | locus YDL134C, strain PPH21, stronger effect = lower value 0.986 | locus YDR150W, strain NUM1, stronger effect = lower value 1.02 | locus YEL061C, strain CIN8, stronger effect = lower value 1.03 | locus YGR078C, strain PAC10, stronger effect = lower value 1 | [26] 1.06 | locus YHR087W, strain rtc3, stronger effect = lower value 1.02 | locus YJL187C, strain SWE1, stronger effect = lower value 0.981 | locus YJR043C, strain POL32, stronger effect = lower value 0.999 | locus YJR075W, strain HOC1, stronger effect = lower value 1.01 | locus YLR039C, strain RIC1, stronger effect = lower value 1.08 | locus YLR058C, strain SHM2 (second series), stronger effect = lower value 0.995 | locus YLR085C, strain ARP6, stronger effect = lower value 1.01 | locus YLR262C, strain YPT6, stronger effect = lower value 1.1 | locus YML094W, strain GIM5, stronger effect = lower value 0.991 | locus YMR219W, strain ESC1, stronger effect = lower value 1 | locus YMR263W, strain SAP30, stronger effect = lower value 0.985 | locus YNL153C, strain GIM3, stronger effect = lower value 1.01 | locus YNL298W, strain CLA4 (second series), stronger effect = lower value 0.957 | locus YNL322C, strain KRE1, stronger effect = lower value 0.992 | locus YNR030W, strain Alg12, stronger effect = lower value 0.981 | locus YOL006C, strain TOP1, stronger effect = lower value 1.01 | locus YPL055C, strain LGE1, stronger effect = lower value 0.979 | locus YPL241C, strain CIN2, stronger effect = lower value 0.996 | locus YPR135W, strain CTF4, stronger effect = lower value 1.02
